VHR inh abs: VHR1 phosphatase inhibitors, primary screen, biochemical, absorbance, uHTS. inhibition, % at 13.3 µM. 0.52% of 290,000 active. Dual specificity protein phosphatase 3 (Homo sapiens), P51452. recombinant VHR phosphatase, pNPP absorbance; in the data active means inhibition above about 50%
Anthrax LF inh2: Bacillus anthracis LF protease inhibitors, primary screen, biochemical, multiplex microsphere, MLPCN library. multiplex microsphere protease cleavage assay. 0.12% of 360,000 active. inhibition, % at 10 µM; further: plate controls were buffer without enzyme for full effect and enzyme alone for no effect
SARS 3CLpro inh: SARS-CoV 3CLpro protease inhibitors, primary screen, biochemical, quenched FRET; recombinant SARS-CoV 3CLpro, quenched FRET peptide cleavage; Replicase polyprotein 1ab (Severe acute respiratory syndrome coronavirus), P0C6X7; 0.14% of 290,000 active; inhibition, % at 6 µM; in the data active means inhibition above about 12%
BoNT A protease: BoNT/A light chain protease inhibitors, primary screen, biochemical, flow cytometry, MLPCN library; 0.17% of 360,000 active; inhibition, % at 10 µM; multiplex microsphere protease substrate cleavage; further: plate controls were buffer without enzyme for full effect and enzyme alone for no effect
Bead autofluor: counter-screen for toxin protease inhibitors: compound fluorescence | 3.1% of 360,000 active | compound autofluorescence counterscreen, microsphere flow cytometry; hits give high values | AID 624483 | fluorescence intensity (no concentration beside the values); in the data active means fluorescence intensity above about 16000; inconclusive means no clear call, values can overlap the other calls
BoNT F protease: BoNT/F light chain protease inhibitors, primary screen, biochemical, flow cytometry, MLPCN library | AID 588497, 2011 | 0.22% of 360,000 active | Multiplex microsphere protease cleavage assay | inhibition, % at 10 µM; in the data active means inhibition above about 35%, passing the limit was not always enough; inconclusive means no clear call, values can overlap the other calls; further: plate controls were buffer without enzyme for full effect and enzyme alone for no effect
Active calls of the source: *; u = inconclusive; x = not tested or not shown. This is a sample that favours compounds with a hit; in the whole collection about 3.9% have one here. Unless noted, no stated cut-off is given here; in the data, active means inhibition above about 30%; inconclusive means no clear call, values can overlap the other calls; inactive means below that.

SMILES	VHR inh abs	Anthrax LF inh2	SARS 3CLpro inh	BoNT A protease	Bead autofluor	BoNT F protease
CCOc1cc(S(=O)(=O)NC2CCCCC2)ccc1F	-12.9	-8.7	7.0	2.4	22695*	-0.3
O=C(NCCCCNC(=O)c1ccc(Cl)s1)c1ccc(Cl)s1	-4.7	-0.1	-1.0	0.3	3266	3.9
Cc1ccc(-c2nn(C)c(=O)c3ccccc23)cc1S(=O)(=O)N1CCOCC1	9.4	-7.3	-1.2	-10.6	25828*	-13.3
COC(=O)C[C@H]1C[C@H]2c3cc(NS(=O)(=O)c4ccc(OC)cc4)ccc3O[C@H]2[C@H](CO)O1	x	1.3	x	-0.7	3951	-7.8
CC1CCCN(CCCNC(=O)c2ccc(CS(=O)(=O)c3c(Cl)cccc3Cl)o2)C1 (stereo not given)	56.3*	-1.0	-2.1	-0.3	6181	3.0
O=C(NCc1ccc(F)cc1)c1cccc2c1C(=O)c1ccc(N3CCC(N4CCCCC4)CC3)cc1S2(=O)=O	x	13.9	x	4.3	5563	-2.2
Cc1ccc(CC(NC(=O)c2ccccc2)C(=O)NCC(=O)O)cc1 (stereo not given)	17.1	-1.1	0.8	1.7	22985*	4.1
O=C(O)/C(=N/NC(=O)c1ccc(Cl)cc1)c1ccccc1	2.6	30.7*	1.8	u	4073	u
CCN(CC)CCNC(=O)CNC(=O)c1nn(-c2ccc(OC)cc2OC)c(=O)c2ccccc12	-6.2	0.7	5.3	-2.6	3021	-18.5
COc1ccc(C(CNC(=O)c2ccc(C)c(S(=O)(=O)N3CCCCC3)c2)N(C)C)cc1OC (stereo not given)	4.7	3.5	-3.7	-0.6	4047	-2.6
COc1cc(CN2CCC(C(=O)N3CCC(C)CC3)CC2)cc(Br)c1O	5.5	3.6	3.6	-1.0	10990	6.5
C=CCn1cnc2c(c1=O)c1nc3ccccc3nc1n2/N=C/c1cccc(OC)c1	4.0	0.1	x	u	21328*	8.4
COC(=O)C(Cc1cnc[nH]1)NC(=O)C1CCC(=O)N1 (stereo not given)	4.9	-2.7	3.4	u	22414*	3.0
CCC(Sc1nc2ccncc2[nH]1)C(=O)Nc1cc(Cl)ccc1C (stereo not given)	17.3	-3.6	-0.8	-1.0	5487	-12.2
COCCN(C(=O)CSc1nnc(-c2cccc(F)c2)n1N)c1c(N)n(Cc2ccccc2)c(=O)[nH]c1=O	x	5.5	x	0.6	u	-4.6
O=C(Nc1ccnn1C1CCNCC1)c1ccc2c(c1)OCO2	x	1.4	x	-0.3	4081	2.9
CC(NC(=O)CCc1ccccc1)c1cc2c(cc1Cl)OCCO2 (stereo not given)	18.3	-0.1	1.7	-0.6	2083	-5.5
Nc1nc(SCCN2C(=O)c3ccccc3C2=O)n[nH]1	20.8	-10.7	7.1	u	18492*	4.8
Cc1ccc2[nH]cc(CCNC(=O)c3cccs3)c2c1	52.0*	-18.8	2.0	-5.6	3404	-36.7
c1ccc(-c2noc(CSc3nnnn3C3CCCCC3)n2)cc1	2.2	-2.5	-3.0	-1.1	20752*	-3.4
CCCn1cc(C(CC(=O)O)C(=O)O)c2ccccc21 (stereo not given)	25.6	0.0	-0.5	-1.2	24400*	-1.9
Cc1cccc(N(C(=O)Nc2ccccc2)C2=NCC(C)S2)c1 (stereo not given)	16.6	-3.0	0.4	-0.9	6603	-19.2
O=C(NCCCN1CCCC1)c1ccc(CS(=O)(=O)c2ccc(Br)cc2)o1	16.6	-10.7	4.8	-0.6	6417	-6.9
CC(=O)OCC(=O)c1c[nH]c2ccccc12	9.3	-2.8	-0.9	0.0	5991	-6.2
CC(C)Oc1ccc(OCCNC2CCCC2)cc1	38.0	0.1	4.8	1.7	20103*	1.3
SMILES	VHR inh abs	Anthrax LF inh2	SARS 3CLpro inh	BoNT A protease	Bead autofluor	BoNT F protease
O=S(=O)(Cc1ccccc1)N1CCCC(c2nc(-c3ccc(F)cc3)no2)C1 (stereo not given)	0.8	-3.5	1.3	1.2	21682*	3.3
NC(N)=NN=C1c2ccccc2-c2ccccc21	x	49.4*	-2.5	2.5	8153	81.8*
CC(/C=C/c1ccc(O)cc1)=NNc1ccccc1	x	-2.2	x	-0.1	2811	-3.7
CC(CC(=O)N1CCc2ccccc21)n1cccn1 (stereo not given)	24.6	0.7	-0.1	-1.9	6529	-5.3
CCOC(=O)c1[nH]c(C)c(C(=O)NCc2ccccn2)c1C	26.4	-5.3	-1.7	-2.6	21338*	-3.5
C[C@H](CO)N1C[C@H](C)[C@@H](CN(C)S(=O)(=O)c2ccc(F)cc2)Oc2c(NS(=O)(=O)c3ccc(F)cc3)cccc2C1=O	x	-4.4	x	-0.6	3840	-5.5
O=C(CCCN1C(=O)NC2(CCCC2)C1=O)NCc1ccccc1	x	-8.6	x	-0.3	2886	-17.8
Cc1cccc2cc(C(c3nnnn3Cc3ccccc3)N3CCN(C)CC3)c(=O)[nH]c12 (stereo not given)	8.2	-0.1	-0.4	1.0	19831*	1.1
CCOC(=O)c1cnc(-n2nc(C)cc2C)nc1N1CCOCC1	0.2	-2.7	-3.0	0.0	23062*	0.4
CN(C)N=Nc1ccc(-c2cn(Cc3ccccc3)cn2)cc1	8.1	0.2	0.8	-2.5	3791	u
O=C(CSc1nc(-c2ccccc2)cc(=O)[nH]1)Nc1ccc(F)c(F)c1	1.6	-0.4	-2.7	-1.4	3645	-2.5
CCc1ccccc1NC(=O)C1CCCN(S(=O)(=O)c2ccc3c(c2)CC(C)N3C(C)=O)C1 (stereo not given)	-2.3	-12.0	3.0	-1.6	4266	-13.6
CCc1ccc(NC(=O)c2cnc(SC)nc2C)cc1	14.6	7.6	-1.7	-2.5	3145	-6.2
COC(=O)c1cc(OC)c(OC)cc1N=CC1=C(O)CC(C)(C)CC1=O	54.7*	0.7	3.3	-1.5	4934	-19.9
Cc1nn(C)cc1C(=O)Nc1c(C)nn(Cc2ccccc2Cl)c1C	5.0	-2.5	0.5	0.6	7280	-4.6
O=C(O)CSCC(=O)Nc1ccccc1	x	-1.3	-3.0	-2.0	16554*	-2.2
CC(=NCCCn1ccnc1)c1c(O)n(Cc2ccccc2)c(=O)[nH]c1=O	31.8	-12.6	5.9	4.2	20727*	2.6
CCSc1cc(C)nc2c(-c3ccc(Cl)cc3)c(C)nn12	14.0	0.6	-3.9	-3.1	20908*	-3.9
Cc1ccc2cc(C)c(N3CCN(c4ccccn4)CC3)nc2c1	-3.8	-4.0	1.0	0.3	23535*	-3.3
C=C(C)Cn1c(N2CCN(c3ccc(OC)cc3)CC2)nc2c1c(=O)n(C)c(=O)n2C	-12.7	0.1	2.4	-0.2	3887	-1.5
CCC(=O)N1CCN(c2ccc(Cl)cc2NC(=O)c2ccc(Br)o2)CC1	x	0.6	1.2	1.9	22198*	1.0
CCc1ccc(-c2cc(C)no2)cc1S(=O)(=O)N1CCCN(Cc2ccc(F)cc2)C1	3.9	1.3	2.3	0.8	5051	-9.8
CC(=O)c1cccc(OCc2cc(C(=O)N(C)C(C)c3ccccn3)no2)c1 (stereo not given)	17.5	-0.5	0.4	1.1	6110	-8.7
